Reference: PubChem BioAssay (EPA / NIEHS)
Values joined by “and” are separate entries in the source; they are usually repeats but may differ in a detail not shown here. Identical values can stand only once. Records with an inconclusive call do not appear. A structure can be active in one record and inactive in another. Active and inactive are the calls of the source. How the source made its calls, unless noted: active means hit-call score of the fitted dose curve at least 0.9, where 1 is the maximum; inactive means score below 0.9.

Legend:
[1] = biological target: human RAR-related Orphan Receptor beta (RORb), RORB (gene 6096) (UniProt Q92753); assay: ATG_RORb_TRANS: Attagene TRANS-FACTORIAL HepG2 Assay for human RAR-related Orphan Receptor beta (RORb) (AID 2283010; active means hit-call score of the fitted dose curve at least 0.9, where 1 is the maximum)
Chain of human RAR-related Orphan Receptor beta (RORb), RORB (gene 6096) (Q92753 whole entry, looked up, the tested form may be a part): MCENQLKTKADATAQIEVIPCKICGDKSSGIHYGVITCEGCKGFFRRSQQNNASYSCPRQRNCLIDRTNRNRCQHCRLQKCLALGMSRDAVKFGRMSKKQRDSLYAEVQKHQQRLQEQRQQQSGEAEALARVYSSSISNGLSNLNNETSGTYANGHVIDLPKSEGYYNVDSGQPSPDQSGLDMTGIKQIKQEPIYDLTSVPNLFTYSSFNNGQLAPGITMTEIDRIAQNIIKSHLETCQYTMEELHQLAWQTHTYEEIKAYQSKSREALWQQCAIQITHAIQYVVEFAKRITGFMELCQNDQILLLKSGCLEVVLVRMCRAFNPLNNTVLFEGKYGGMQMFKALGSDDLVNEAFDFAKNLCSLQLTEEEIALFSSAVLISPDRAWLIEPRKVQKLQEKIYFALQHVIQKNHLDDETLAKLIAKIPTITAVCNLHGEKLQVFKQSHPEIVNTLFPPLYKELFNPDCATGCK
Procedure, shortened: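 HepG2 cells transiently transfected with GAL4-UAS reporter units expressing chimeric NR-Gal4 protein; reporter mRNA measured 24 h after dosing by RT-PCR, 6-FAM labelling and capillary electrophoresis. Gain-of-signal fitted relative to DMSO baseline.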

[2] = biological target: human RAR-related Orphan Receptor gamma (RORg), RORC (gene 6097) (UniProt P51449); assay: ATG_RORg_TRANS: Attagene TRANS-FACTORIAL HepG2 Assay for human RAR-related Orphan Receptor gamma (RORg) (AID 2283011; active means hit-call score of the fitted dose curve at least 0.9, where 1 is the maximum)
Chain of human RAR-related Orphan Receptor gamma (RORg), RORC (gene 6097) (P51449 whole entry, looked up, the tested form may be a part): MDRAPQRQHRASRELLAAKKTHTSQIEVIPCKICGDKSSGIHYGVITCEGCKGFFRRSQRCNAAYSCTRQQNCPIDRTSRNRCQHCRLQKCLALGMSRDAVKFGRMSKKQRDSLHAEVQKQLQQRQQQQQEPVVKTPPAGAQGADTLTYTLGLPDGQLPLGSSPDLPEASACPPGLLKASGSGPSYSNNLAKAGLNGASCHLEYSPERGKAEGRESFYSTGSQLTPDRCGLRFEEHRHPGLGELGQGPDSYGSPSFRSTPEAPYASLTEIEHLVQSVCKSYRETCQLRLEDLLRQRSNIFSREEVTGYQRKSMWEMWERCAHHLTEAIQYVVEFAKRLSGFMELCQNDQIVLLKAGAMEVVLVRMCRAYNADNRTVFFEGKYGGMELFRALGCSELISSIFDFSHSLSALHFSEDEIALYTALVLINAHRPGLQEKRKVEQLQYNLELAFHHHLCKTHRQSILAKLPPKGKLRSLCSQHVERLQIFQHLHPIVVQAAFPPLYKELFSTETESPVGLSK
Procedure, shortened: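 Readout: reporter transcript induction (RT-PCR, fluorescent primer extension, capillary electrophoresis) after 24 h compound exposure of transiently transfected HepG2 cells carrying a RORg-Gal4 chimera and GAL4-UAS reporters; DMSO served as baseline, with increasing signal fitted.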

[3] = biological target: Retinoic acid receptor RXR-alpha (Homo sapiens) (UniProt P19793); assay: ATG_RXRa_TRANS: Attagene TRANS-FACTORIAL HepG2 Assay for human Retinoid X Receptor alpha (RXRa) (AID 2283012; active means hit-call score of the fitted dose curve at least 0.9, where 1 is the maximum)
Chain of Retinoic acid receptor RXR-alpha (Homo sapiens) (P19793 whole entry, looked up, the tested form may be a part): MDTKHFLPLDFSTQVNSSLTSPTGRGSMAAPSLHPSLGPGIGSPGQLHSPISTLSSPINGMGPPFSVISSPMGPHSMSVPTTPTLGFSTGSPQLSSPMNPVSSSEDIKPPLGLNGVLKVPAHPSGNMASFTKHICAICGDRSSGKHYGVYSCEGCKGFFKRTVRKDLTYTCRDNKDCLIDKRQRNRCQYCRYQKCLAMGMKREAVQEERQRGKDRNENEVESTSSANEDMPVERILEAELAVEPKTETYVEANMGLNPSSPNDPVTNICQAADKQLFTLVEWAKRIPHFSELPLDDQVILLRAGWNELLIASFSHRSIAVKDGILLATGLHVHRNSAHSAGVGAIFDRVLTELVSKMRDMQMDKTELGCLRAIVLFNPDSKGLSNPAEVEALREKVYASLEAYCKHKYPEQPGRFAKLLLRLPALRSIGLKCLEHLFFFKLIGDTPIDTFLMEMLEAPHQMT
Procedure, shortened: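 HepG2 cells transiently transfected with GAL4-UAS reporter units and chimeric RXRa-Gal4 protein, treated 24 h. Reporter mRNA measured by RT-PCR, fluorescent labelling, HpaI digestion and capillary electrophoresis. Induction fitted against DMSO.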

[4] = biological target: human Retinoid X Receptor beta (RXRb), RXRB (gene 6257) (UniProt P28702); assay: ATG_RXRb_TRANS: Attagene TRANS-FACTORIAL HepG2 Assay for human Retinoid X Receptor beta (RXRb) (AID 2283013; active means hit-call score of the fitted dose curve at least 0.9, where 1 is the maximum)
Chain of human Retinoid X Receptor beta (RXRb), RXRB (gene 6257) (P28702 whole entry, looked up, the tested form may be a part): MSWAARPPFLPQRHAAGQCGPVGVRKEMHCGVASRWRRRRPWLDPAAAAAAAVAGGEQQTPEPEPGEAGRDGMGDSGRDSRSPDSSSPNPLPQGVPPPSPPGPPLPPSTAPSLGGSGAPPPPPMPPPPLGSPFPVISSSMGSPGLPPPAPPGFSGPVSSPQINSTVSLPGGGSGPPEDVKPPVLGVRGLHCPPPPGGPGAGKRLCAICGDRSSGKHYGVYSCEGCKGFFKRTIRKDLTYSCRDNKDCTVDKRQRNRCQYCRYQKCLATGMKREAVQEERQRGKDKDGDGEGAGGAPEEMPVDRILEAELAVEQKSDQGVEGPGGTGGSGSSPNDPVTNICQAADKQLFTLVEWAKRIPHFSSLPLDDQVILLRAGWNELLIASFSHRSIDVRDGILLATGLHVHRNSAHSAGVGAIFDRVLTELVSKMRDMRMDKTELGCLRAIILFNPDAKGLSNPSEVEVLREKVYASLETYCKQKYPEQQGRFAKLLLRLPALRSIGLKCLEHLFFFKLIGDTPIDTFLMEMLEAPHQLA
Procedure, shortened: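 HepG2 cells were transiently transfected with multiplexed GAL4-UAS reporters and a chimeric RXRb-Gal4 construct, then exposed for 24 h. Reporter mRNA was quantified by RT-PCR, FAM labeling, HpaI digestion and capillary electrophoresis; gain of signal was scored against DMSO.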

[5] = read-out: E-selectin (Homo sapiens) (UniProt P16581); assay: BSK_3C_Eselectin: BioMAP Diversity Plus: 3C Assay for Eselectin Biomarker Activity (AID 2283015); conditions: primary human endothelial cells (HUVEC); actives raise or lower the signal
Procedure, shortened: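 Primary human umbilical vein endothelial cells (3C system) were dosed with chemical and cell-surface E-selectin measured by ELISA 24 h later. Bidirectional curve fitting used DMSO as negative control and baseline.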

[6] = read-out: Interleukin-1 alpha (IL1a), IL1A (gene 3552); assay: BSK_BE3C_IL1a: BioMAP Diversity Plus: BE3C Assay for Interleukin-1 alpha (IL1a) Biomarker Activity (AID 2283016); conditions: primary human bronchial epithelial cells; actives raise or lower the signal
Procedure, shortened: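 Human primary bronchial epithelial cells, 24 h chemical exposure; IL-1a quantified by ELISA, fitted bidirectionally against DMSO. Cytotoxicity assessed in parallel by SRB total-protein staining at the time of measurement.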

[7] = read-out: Monocyte Chemoattractant Protein-1 (MCP1), CCL2 (gene 6347); assay: BSK_3C_MCP1: BioMAP Diversity Plus: 3C Assay for Monocyte Chemoattractant Protein-1 (MCP1) Biomarker Activity (AID 2283017); conditions: primary human endothelial cells (HUVEC); actives raise or lower the signal
Procedure, shortened: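 Primary human umbilical vein endothelial cells (3C system) were exposed to test chemical for 24 h, after which MCP-1 was quantified by ELISA. Activity was fitted bidirectionally against DMSO as negative control and baseline.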

[8] = read-out: Monocyte Chemoattractant Protein-1 (MCP1), CCL2 (gene 6347); assay: BSK_4H_MCP1: BioMAP Diversity Plus: 4H Assay for Monocyte Chemoattractant Protein-1 (MCP1) Biomarker Activity (AID 2283018); conditions: primary human endothelial cells (HUVEC); actives raise or lower the signal
Procedure, shortened: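 Human umbilical vein endothelial cells (4H system) exposed to chemicals for 24 h in 96-well format. MCP-1 measured by ELISA; bidirectional fitting against DMSO, with SRB total-protein staining in parallel cultures for cytotoxicity.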

[9] = read-out: Human Leukocyte Antigen - DR isotype (HLADR), HLA-DRA (gene 3122); assay: BSK_3C_HLADR: BioMAP Diversity Plus: 3C Assay for Human Leukocyte Antigen - DR isotype (HLADR) Biomarker Activity (AID 2283019); conditions: primary human endothelial cells (HUVEC); actives raise or lower the signal
Procedure, shortened: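 Primary human umbilical vein endothelial cells (3C system) were dosed with compound and cell-surface HLA-DR was quantified by ELISA at 24 h. Activity was fitted bidirectionally against DMSO as negative control and baseline.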

[10] = read-out: Interleukin-8 (IL8), CXCL8 (gene 3576); assay: BSK_3C_IL8: BioMAP Diversity Plus: 3C Assay for Interleukin-8 (IL8) Biomarker Activity (AID 2283020); conditions: primary human endothelial cells (HUVEC); actives raise or lower the signal
Procedure, shortened: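 Primary human umbilical vein endothelial cells were dosed for 24 h. IL-8 was quantified by ELISA and fitted bidirectionally against DMSO. Cytotoxicity was assessed in parallel cultures by SRB staining at 560 nm.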

[11] = read-out: Monokine induced gamma interferon (MIG), CXCL9 (gene 4283); assay: BSK_3C_MIG: BioMAP Diversity Plus: 3C Assay for Monokine induced gamma interferon (MIG) Biomarker Activity (AID 2283021); conditions: primary human endothelial cells (HUVEC); actives raise or lower the signal;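 on AC50: MIG protein level measured by immunoassay in the treated endothelial cultures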
Procedure, shortened: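 HUVEC primary endothelial cultures dosed with chemical; MIG quantified by ELISA at 24 h. Data fitted bidirectionally against DMSO control, with parallel SRB total-protein staining for cytotoxicity.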

[12] = biological target: human Vitamin D Receptor (VDR), VDR (gene 7421) (UniProt P11473); assay: ATG_VDR_TRANS: Attagene TRANS-FACTORIAL HepG2 Assay for human Vitamin D Receptor (VDR) (AID 2283022; active means hit-call score of the fitted dose curve at least 0.9, where 1 is the maximum)
Chain of human Vitamin D Receptor (VDR), VDR (gene 7421) (P11473 whole entry, looked up, the tested form may be a part): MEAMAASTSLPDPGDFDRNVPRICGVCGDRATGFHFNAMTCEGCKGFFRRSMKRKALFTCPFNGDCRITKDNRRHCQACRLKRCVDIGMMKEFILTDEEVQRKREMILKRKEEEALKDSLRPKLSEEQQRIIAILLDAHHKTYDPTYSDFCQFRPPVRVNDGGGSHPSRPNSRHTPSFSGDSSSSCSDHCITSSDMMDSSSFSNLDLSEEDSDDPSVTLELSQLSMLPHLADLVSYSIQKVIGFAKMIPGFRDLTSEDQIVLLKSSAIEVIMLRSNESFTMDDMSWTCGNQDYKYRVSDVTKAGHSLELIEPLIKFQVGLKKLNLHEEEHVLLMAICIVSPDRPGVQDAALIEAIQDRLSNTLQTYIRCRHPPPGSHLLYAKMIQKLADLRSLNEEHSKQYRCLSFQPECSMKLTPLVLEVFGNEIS
Procedure, shortened: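 HepG2 cells were transiently transfected with multiple GAL4-UAS reporter units, so signal reflects exogenous chimeric receptor-Gal4 activity. After 24 h compound exposure, reporter mRNA was measured by RT-PCR, fluorescent labelling and capillary electrophoresis, fitted for gain of signal versus DMSO.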

[13] = BSK_3C_SRB: Viability Assessment in the BioMAP Diversity Plus: 3C Assay (AID 2283023); conditions: primary human endothelial cells (HUVEC);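 further: fitted both ways against DMSO so a hit may be signal rise or drop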
Procedure, shortened: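 Primary human umbilical vein endothelial cells in the 3C system were read 24 h after compound dosing. Total protein was stained with 0.1% sulforhodamine B after 10% TCA fixation and read at 560 nm, with bidirectional fitting against DMSO as baseline.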

[14] = read-out: Matrix Metallopeptidase 1 (MMP1), MMP1 (gene 4312); assay: BSK_BE3C_MMP1: BioMAP Diversity Plus: BE3C Assay for Matrix Metallopeptidase 1 (MMP1) Biomarker Activity (AID 2283024); conditions: primary human bronchial epithelial cells; actives raise or lower the signal
Procedure, shortened: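 Human primary bronchial epithelial cells (BE3C system) dosed for 24 h; MMP-1 quantified by ELISA. Bidirectional fit against DMSO; cytotoxicity tracked in parallel cultures by SRB total-protein staining.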

[15] = BSK_3C_Vis: BioMAP Diversity Plus: 3C Assay for Morphology Visualization (AID 2283025); conditions: primary human endothelial cells (HUVEC);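 further: fitted both ways so gain or loss versus DMSO counts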;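 on AC50: light microscopy image of cell morphology used as background control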
Procedure, shortened: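 Human umbilical vein endothelial cell morphology was inspected by light microscopy 24 h after chemical dosing; scored bidirectionally relative to DMSO.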

[16] = read-out: Pselectin, SELP (gene 6403); assay: BSK_4H_Pselectin: BioMAP Diversity Plus: 4H Assay for Pselectin Biomarker Activity (AID 2283026); conditions: primary human endothelial cells (HUVEC); actives raise or lower the signal
Procedure, shortened: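 Primary human umbilical vein endothelial cells were treated 24 h, and cell-surface P-selectin was then quantified by ELISA. Bidirectional fit versus DMSO; cytotoxicity checked in parallel cultures by SRB total-protein staining.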

[17] = BSK_4H_SRB: Viability Assessment in the BioMAP Diversity Plus: 4H Assay (AID 2283027); conditions: primary human endothelial cells (HUVEC);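 further: cells exposed to compound for 24 h before staining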;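 on AC50: curves fitted both ways versus DMSO so AC50 may be loss or gain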
Procedure, shortened: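 Human umbilical vein endothelial cells were dosed with chemical and, after 24 h, fixed with 10% TCA, stained with 0.1% sulforhodamine B, and read at 560 nm to give total protein as a cytotoxicity measure. Bidirectional fitting relative to DMSO control.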

[18] = BSK_BE3C_SRB: Viability Assessment in the BioMAP Diversity Plus: BE3C Assay (AID 2283028); conditions: primary human bronchial epithelial cells;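 on AC50: fitted both ways so AC50 may mark signal gain or loss versus DMSO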
Procedure, shortened: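 Human primary bronchial epithelial cells were exposed to test chemicals for 24 h. Total protein in parallel cultures was then measured by staining with 0.1% sulforhodamine B after 10% TCA fixation, with absorbance read at 560 nm. Activity was fitted bidirectionally against DMSO.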

[19] = read-out: Thrombomodulin, THBD (gene 7056); assay: BSK_3C_Thrombomodulin: BioMAP Diversity Plus: 3C Assay for Thrombomodulin Biomarker Activity (AID 2283029); conditions: primary human endothelial cells (HUVEC); actives raise or lower the signal
Procedure, shortened: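 Human umbilical vein endothelial cells were exposed to chemicals for 24 h; cell-surface thrombomodulin quantified by ELISA, with bidirectional fitting against DMSO baseline.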

[20] = biological target: human Thyroid Receptor alpha (THRa1), THRA (gene 7067) (UniProt P10827); assay: ATG_THRa1_TRANS: Attagene TRANS-FACTORIAL HepG2 Assay for human Thyroid Receptor alpha (THRa1) (AID 2283014; active means hit-call score of the fitted dose curve at least 0.9, where 1 is the maximum)
Chain of human Thyroid Receptor alpha (THRa1), THRA (gene 7067) (P10827 whole entry, looked up, the tested form may be a part): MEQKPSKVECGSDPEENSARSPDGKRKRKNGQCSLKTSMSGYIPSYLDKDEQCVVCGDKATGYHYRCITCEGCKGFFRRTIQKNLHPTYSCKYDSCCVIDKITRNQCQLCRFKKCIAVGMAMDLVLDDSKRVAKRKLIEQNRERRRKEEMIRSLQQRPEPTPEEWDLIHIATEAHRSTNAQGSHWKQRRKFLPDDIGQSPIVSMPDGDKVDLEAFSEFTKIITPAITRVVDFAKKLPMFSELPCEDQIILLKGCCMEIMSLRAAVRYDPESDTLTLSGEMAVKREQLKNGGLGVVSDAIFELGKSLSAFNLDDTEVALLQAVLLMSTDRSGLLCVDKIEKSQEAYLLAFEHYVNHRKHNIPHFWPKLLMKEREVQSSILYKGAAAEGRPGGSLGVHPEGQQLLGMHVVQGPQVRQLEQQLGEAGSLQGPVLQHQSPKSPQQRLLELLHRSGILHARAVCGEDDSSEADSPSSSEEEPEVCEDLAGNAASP
Procedure, shortened: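 HepG2 cells transiently transfected with multiplexed GAL4-UAS reporter units for exogenous chimeric THRa1-Gal4; reporter mRNA measured 24 h after dosing by RT-PCR, 6-FAM labelling, HpaI digestion and capillary electrophoresis. Gain-of-signal fitted versus DMSO baseline.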

Measured: AC50

Chain of E-selectin (Homo sapiens) (P16581 whole entry, looked up): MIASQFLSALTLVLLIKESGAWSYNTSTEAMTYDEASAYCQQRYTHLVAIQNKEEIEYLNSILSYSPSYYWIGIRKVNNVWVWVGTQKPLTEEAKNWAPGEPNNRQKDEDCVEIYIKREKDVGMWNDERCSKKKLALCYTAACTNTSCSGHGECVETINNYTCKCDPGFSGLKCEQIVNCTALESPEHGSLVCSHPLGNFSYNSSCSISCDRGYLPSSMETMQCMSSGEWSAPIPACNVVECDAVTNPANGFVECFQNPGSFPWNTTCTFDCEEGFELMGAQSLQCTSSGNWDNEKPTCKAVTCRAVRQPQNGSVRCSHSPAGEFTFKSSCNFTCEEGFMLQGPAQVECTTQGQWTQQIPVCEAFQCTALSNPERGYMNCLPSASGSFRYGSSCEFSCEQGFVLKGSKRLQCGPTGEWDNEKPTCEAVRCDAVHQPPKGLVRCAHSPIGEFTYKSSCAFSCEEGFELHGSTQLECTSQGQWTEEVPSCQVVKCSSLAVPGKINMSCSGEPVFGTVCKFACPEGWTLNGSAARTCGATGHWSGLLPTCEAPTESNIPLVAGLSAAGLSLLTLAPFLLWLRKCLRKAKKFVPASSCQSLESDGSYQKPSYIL

O=S(=O)(O)C(F)(F)C(F)(F)C(F)(F)C(F)(F)C(F)(F)C(F)(F)F
active: [14] 44.3 µM and 37.7 µM | [16] 17.2 µM
inactive: [1] | [2] | [3] | [4] | [5] | [6] | [7] | [8] | [9] | [10] | [11] | [12] | [13] | [14] | [15] | [16] | [17] | [18] | [19]

Oc1ccc(C(c2ccc(O)cc2)(C(F)(F)F)C(F)(F)F)cc1
inactive: [1] | [3] | [20] | [12]
active: [4] 5 µM [middle of 4 runs] | [5] 30.1 µM | [6] 30.8 µM | [7] 19.9 µM | [8] 14 µM | [9] 18.5 µM | [10] 18.8 µM | [11] 34.9 µM | [13] 16.2 µM | [14] 34 µM | [16] 15.7 µM | [17] 28 µM | [18] 37.2 µM | [19] 21.3 µM

O=S(=O)(O)C(F)(F)C(F)(F)C(F)(F)C(F)(F)F
not listed: [1] | [4] | [15] | [19]
inactive: all other assays above

CC(C)(O)C(=O)Nc1ccc([N+](=O)[O-])c(C(F)(F)F)c1
inactive: [1] | [2] | [3] | [4] | [20] | [5] | [6] | [7] | [8] | [9] | [10] | [11] | [12] | [13] | [14] | [15] | [16] | [17] | [18]
active: [4] 22.8 µM and 28.1 µM and 15.6 µM

ClC(Cl)=C(c1ccc(Cl)cc1)c1ccc(Cl)cc1
inactive: [1] | [3] | [20] | [6] | [12] | [18] | [19]
active: [4] 17.5 µM [middle of 4 runs] | [5] 30.7 µM | [8] 20 µM | [9] 30.5 µM | [10] 32.1 µM | [11] 35 µM | [13] 29.2 µM | [14] 25.2 µM | [15] 37.3 µM | [16] 31.3 µM | [17] 30.6 µM

Cc1cc(-c2ccc(N)c(C)c2)ccc1N
not listed: [1] | [15] | [19]
inactive: all other assays above

O=C(NC(=O)c1cc(F)c(F)cc1Cl)Nc1cc(F)ccc1N1CCC(C(=O)O)CC1
not listed: [3] | [4] | [12] | [15] | [20]
inactive: all other assays above

C=CC(=O)NCNC(=O)C=C
not listed: [2] | [3] | [4] | [20]
inactive: all other assays above

CCCN(CCC)N=O
not listed: [1] | [3] | [4] | [12] | [15] | [19] | [20]
inactive: all other assays above

CC#Cc1cc(C)nc(Nc2ccccc2)n1
active: [4] 61.7 µM
not listed: [1] | [2] | [20]
inactive: all other assays above

O=C(N[C@H]1CN2CCC1CC2)c1cc2ccoc2cn1
not listed: [1] | [2] | [3] | [15] | [20]
inactive: all other assays above
